Source: PubChem BioAssay AID489008 (National Center for Advancing Translational Sciences (NCATS), 2010)
Inconclusive results are not listed. Calls of active or inactive are those of the source. The call rests on the fitted dose curve; in most records, active means well fitted inhibition curve with a large enough effect; inconclusive means small, poorly fitted or top-dose-only effect; inactive means flat fitted curve, though single readings scatter.

Target: Ferritin light chain (Equus caballus) (UniProt P02791)
Sequence (P02791 2-175 limits assumed): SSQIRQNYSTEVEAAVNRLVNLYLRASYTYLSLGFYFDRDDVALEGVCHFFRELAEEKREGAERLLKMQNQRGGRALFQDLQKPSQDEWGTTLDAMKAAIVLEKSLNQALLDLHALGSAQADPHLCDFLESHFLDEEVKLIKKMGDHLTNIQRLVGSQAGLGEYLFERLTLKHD
Assay: Confirmation Assay for Identification of Novel General Anesthetics; further: nearly all actives have a fitted effect of over 40% in size
Settings: apoferritin 1-aminoanthracene fluorescence displacement
In short: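 Horse apoferritin (10 uM) pre-loaded with 1-AMA (50% saturated, PBS) exposed to compounds 10 min at room temperature; loss of 1-AMA fluorescence (380/535 nm) scaled between free and bound ligand, curves fitted with Hill equation.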
Potency means the concentration at half of the fitted maximal effect.

Potency, active:
Fc1ccccc1CSc1nncn1NC/C=C/c1ccccc1 31.6 µM
O=C(COC(=O)CC1CC2CCC1C2)Nc1ccc(F)cc1 (stereo not drawn) 20 µM
Cc1ccc(C2=NN(CC(=O)NC(C)c3ccccc3)C(=O)CC2)cc1 (stereo not drawn) 31.6 µM
O=C(CCNc1cccc(Cl)c1)c1cccs1 17.8 µM
Cc1sc2ncn(CC(=O)NCc3ccco3)c(=O)c2c1-c1ccccc1 28.2 µM
Fc1ccccc1CSc1nc2ccccc2[nH]1 15.8 µM
Nc1c(C(=O)NCc2ccccc2)nnn1Cc1cccc(Cl)c1 3.98 µM
Fc1ccccc1CNc1cc(Cl)cc(Cl)c1 14.1 µM
O=C(CSc1ccc(F)cc1)NC12CC3CC(CC(C3)C1)C2 15.8 µM
Cc1ccc(-c2ccc(=O)n(CC(=O)NC(C)c3ccccc3)n2)cc1 (stereo not drawn) 20 µM
CC1(c2ccc(NC(=O)c3ccccc3F)cc2)CC1(Cl)Cl (stereo not drawn) 12.6 µM
CC(C)c1ccc(NC(=O)C2CC3CCC2C3)cc1 (stereo not drawn) 31.6 µM
O=C(CSC(=S)N1CCCCC1)c1ccccc1 15.8 µM
O=C(CCc1ccccc1)NC(=S)Nc1ccccc1[N+](=O)[O-] 15.8 µM
Cc1cccc(NC(=O)N2CCCCCC2)c1C 8.91 µM
Fc1ccc(NCc2ccccc2F)cc1Cl 14.1 µM
C/C(=N\Nc1ccc(F)cc1F)c1cccs1 11.2 µM
CCCNC(=O)c1csc2c1CCCCC2 28.2 µM
O=C(Cn1sc2ccccc2c1=O)NC12CC3CC(CC(C3)C1)C2 15.8 µM
CCc1ccc(NC(=O)C2(C)Cc3ccccc3C(=O)O2)cc1 (stereo not drawn) 31.6 µM
Clc1ccc(CNc2ccccn2)cc1 15.8 µM
O=C(NC12CC3CC(CC(C3)C1)C2)c1ccco1 14.1 µM
CCN1C(=O)N(c2ccc(Cl)cc2)C(C)=CC1(C)C 35.5 µM
Cc1ccccc1OCC(=O)N1CCCCCCC1 7.94 µM
Nc1nc(C23CC4CC(CC(C4)C2)C3)cs1 7.94 µM
Cc1cc(C)n2nc(CC(=O)NC3CCCCCCC3)nc2n1 10 µM
Nc1ccc(Nc2ccccc2)c(Cl)c1 12.6 µM
O=C(CC1SCCNC1=O)Nc1ccc(Cl)c(Cl)c1 (stereo not drawn) 20 µM
O=S(=O)(NCCC1=CCCCC1)c1ccc(F)cc1 8.91 µM
Nc1nc(-c2ccc3c(c2)CCCC3)cs1 28.2 µM
O=C(Nc1cccc(Cl)c1)OCc1cncs1 15.8 µM
CCN1C(=O)N(c2cccc3ccccc23)C(C)=CC1(C)C 14.1 µM
Cc1cc(C)n2nc(CC(=O)NC3CCCCCC3)nc2n1 8.91 µM
Cc1ccc(NC(=O)N2CCCCCC2)cc1C 6.31 µM
Oc1cccc(Oc2ncc(C(F)(F)F)cc2Cl)c1 7.94 µM
CN(CC(=O)Nc1ccccc1Cl)C1CCCCC1 15.8 µM
CC(C)CCOc1ccc(C2N=C(N)Nc3nc4ccccc4n32)cc1 (stereo not drawn) 12.6 µM
O=S(=O)(Nc1cnc2ccccc2c1)N1CCCCCC1 28.2 µM
